Experimental data taken from PubChem BioAssay (NCATS).
Where “and” joins values, the source holds several entries; their conditions need not be identical. Equal values may be shown once. Inconclusive results are not listed. Unmarked numbers belong to inactive results. Calls of active or inactive are those of the source. Unless noted, the call rests on the fitted dose curve; in most records, active means well fitted activation curve with a large enough effect; inconclusive means small, poorly fitted or top-dose-only effect; inactive means flat fitted curve, though single readings scatter.

test: qHTS assay for small molecule activators of the nuclear factor-kappa B (NF-kB) signaling pathway (AID 651749; active means well fitted activation curve with a large enough effect in the signal ratio; the % refers to the signal ratio; further: series mostly up to about 77 µM; % of control where 0% means no effect); settings: NF-kB-bla ME-180 cells, beta-lactamase FRET ratio, 16 h; activation: hits give high values
In short: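 Beta-lactamase reporter expression, controlled by NF-kB response elements in ME-180 cells, was quantified fluorometrically via FRET disruption; cells at 2,000/well had been incubated with 23 nL test compound for 16 hr.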

| SMILES | activation |
| --- | --- |
| C/C(=N\NC(=O)Nc1cc(F)cc(F)c1)c1ncccc1C(=O)O | 0.367% and -2.66% |
| CCCC1COC(Cn2cncn2)(c2ccc(Cl)cc2Cl)O1 (configuration not stated) | -0.905% and -2.64% |
| O=S(=O)(c1ccc(O)cc1)c1ccc(O)cc1 | -0.813% |
| CCOc1nc(NC)nc(NC(=O)NS(=O)(=O)c2ccccc2C(=O)OC)n1 | 1.48% |
| CCOP(=S)(OCC)SCC(=O)NC(C)C | 0.608% |
| NS(=O)(=O)C(F)(F)C(F)(F)C(F)(F)C(F)(F)C(F)(F)C(F)(F)C(F)(F)C(F)(F)F | 3.4% |
| Clc1ccc([C@]2(Cn3cncn3)C[C@@H](Br)CO2)c(Cl)c1 | -2.1% and -2.03% |
| CCOP(=O)(SC(C)CC)SC(C)CC (configuration not stated) | -1.37% |
| O=S1OC[C@@H]2[C@H](CO1)[C@@]1(Cl)C(Cl)=C(Cl)[C@]2(Cl)C1(Cl)Cl (some centres not stated) | 0.712% and 0.812% |
| FC(F)(F)c1ccc(OCCCOc2c(Cl)cc(OCC=C(Cl)Cl)cc2Cl)nc1 | 0.158% |
| C=CCC1=C(C)[C@@H](OC(=O)[C@@H]2[C@@H](C=C(C)C)C2(C)C)CC1=O | -0.0415% |
| Cc1ccccc1C(=O)Nc1cccc(OC(C)C)c1 | 0.221% |
| Nc1ccc([N+](=O)[O-])cc1Cl | 0.235% |
| CCCCC(CC)C(=O)Cl (configuration not stated) | -0.95% |
| CCOP(=O)(OCC)SCSCC | -2% |
| CCOP(=O)(OCC)SCSC(C)(C)C | -3.03% |
| CNC(=O)Oc1ccc(N(C)C)c(C)c1 | -0.493% |
| COC(=O)c1ccccc1CS(=O)(=O)NC(=O)Nc1nc(OC)cc(OC)n1 | -0.866% |
| CCOP(=S)(OCC)Oc1cnc2ccccc2n1 | -0.487% |
| CCCCN(CC)C(=O)SCCC | -0.995% |
| C/C=C(\C)C(=O)O[C@H]1C[C@@H](OC(C)=O)[C@@]2(C(=O)OC)CO[C@H]3[C@@H](O)[C@@](C)([C@]45O[C@@]4(C)[C@H]4C[C@@H]5O[C@@H]5OC=C[C@@]54O)[C@H]4[C@]1(CO[C@]4(O)C(=O)OC)[C@@H]32 | -1.4% |
| C=CC1(C)OC(=O)N(c2cc(Cl)cc(Cl)c2)C1=O (configuration not stated) | -0.261% |

test: qHTS assay for environmental chemicals that activate the Aryl hydrocarbon Receptor (AhR) signaling pathway (AID 651777); settings: 1A2-DRE human hepatoma cells, luciferase, 24 h; activation: hits give high values; further: nearly all actives have a fitted effect of over 15% in size; further: potency means the concentration at half of the fitted maximal effect; on activation: % of control where 0% means no effect
In short: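 Reporter gene assay: hepatoma cells with DRE/CYP1A2-luciferase, 24 hr compound incubation at 37 C, 5% CO2, luminescence after One-Glo (30 min, RT).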

| SMILES | activation | Potency |
| --- | --- | --- |
| C/C(=N\NC(=O)Nc1cc(F)cc(F)c1)c1ncccc1C(=O)O | 0.312% and 2.08% |  |
| Cc1cnc(C2=NC(C)(C(C)C)C(=O)N2)c(C(=O)O)c1 (configuration not stated) | 1.97% and -3.27% |  |
| O=S(=O)(c1ccc(O)cc1)c1ccc(O)cc1 | -1.25% |  |
| CCOP(=O)(O)C(N)=O | -2.02% |  |
| CCOc1nc(NC)nc(NC(=O)NS(=O)(=O)c2ccccc2C(=O)OC)n1 | 0.873% |  |
| COc1ccc(O)c(C(C)(C)C)c1 | 3.77% |  |
| CCOP(=S)(OCC)SCC(=O)NC(C)C | 0.496% |  |
| NS(=O)(=O)C(F)(F)C(F)(F)C(F)(F)C(F)(F)C(F)(F)C(F)(F)C(F)(F)C(F)(F)F | 4% |  |
| Clc1ccc([C@]2(Cn3cncn3)C[C@@H](Br)CO2)c(Cl)c1 | 3.17% and 2.53% |  |
| CCOP(=O)(SC(C)CC)SC(C)CC (configuration not stated) | 0.937% |  |
| CNC(=O)Oc1cccc2c1OC(C)(C)C2O (configuration not stated) | 0.301% |  |
| C/C(=N\C(N)=O)N(C)Cc1ccc(Cl)nc1 | -0.747% |  |
| O=S1OC[C@@H]2[C@H](CO1)[C@@]1(Cl)C(Cl)=C(Cl)[C@]2(Cl)C1(Cl)Cl (some centres not stated) | 0.042% and 0.216% |  |
| FC(F)(F)c1ccc(OCCCOc2c(Cl)cc(OCC=C(Cl)Cl)cc2Cl)nc1 | -0.256% |  |
| C=CCC1=C(C)[C@@H](OC(=O)[C@@H]2[C@@H](C=C(C)C)C2(C)C)CC1=O | 1.77% |  |
| CCOC1Oc2ccc(OS(C)(=O)=O)cc2C1(C)C (configuration not stated) | 1.08% |  |
| Nc1ccc([N+](=O)[O-])cc1Cl | 3.47% |  |
| CCCCC(CC)C(=O)Cl (configuration not stated) | 0.633% |  |
| CCNc1nc(NC(C)(C)C)nc(SC)n1 | 0.606% |  |
| CCOP(=O)(OCC)SCSCC | 0.0868% |  |
| CCOP(=O)(OCC)SCSC(C)(C)C | -0.964% |  |
| CNC(=O)Oc1ccc(N(C)C)c(C)c1 | 3.59% |  |
| COC(=O)c1ccccc1CS(=O)(=O)NC(=O)Nc1nc(OC)cc(OC)n1 | -0.954% |  |
| Cc1cc(Cl)ccc1OCC(=O)O | 0.725% and -1.61% |  |
| CCOP(=S)(OCC)Oc1cnc2ccccc2n1 |  | 35.5 µM (active) |
| CCOP(=S)(S)OCC | 0.356% |  |
| CCCCN(CC)C(=O)SCCC | 0.496% |  |
| O=[N+]([O-])c1ccc(Oc2ccc(C(F)(F)F)cc2[N+](=O)[O-])cc1 | 9.12% |  |
| C/C=C(\C)C(=O)O[C@H]1C[C@@H](OC(C)=O)[C@@]2(C(=O)OC)CO[C@H]3[C@@H](O)[C@@](C)([C@]45O[C@@]4(C)[C@H]4C[C@@H]5O[C@@H]5OC=C[C@@]54O)[C@H]4[C@]1(CO[C@]4(O)C(=O)OC)[C@@H]32 | -0.999% |  |
| C=CC1(C)OC(=O)N(c2cc(Cl)cc(Cl)c2)C1=O (configuration not stated) | -0.237% |  |
